TDP-43 rescue – rescues yeast from TDP-43 toxicity. AID 1347073. 45,000 compounds, 0.45% hits. yeast TDP-43 toxicity rescue, BacTiter-Glo growth, 24 h. Potency, µM (series often up to 46.1 µM), actives largely listed as activators; active = well fitted activation curve with a large enough effect; also: 0% is about no effect; nearly all actives have a fitted effect of over 55% in size
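TDP-43-expressing yeast, pregrown in raffinose, seeded at OD600 0.02 in galactose medium with compound for 24 hr at 30 deg C. Growth read by BacTiter-Glo luminescence, so rescue of toxicity appears as activation.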
* = called active by the depositor; i = inactive. The entries come from a sample that favours hits as a whole. Potency is read from the fitted curve at half-maximal effect.

SMILES | TDP-43 rescue
COc1ccc(C2C(C(=O)N3CCN(c4ccccn4)CC3)CCC(=O)N2c2cc(OC)c(OC)c(OC)c2)cc1 (stereo not drawn) | i
COc1ccccc1N1CCN(c2cnccn2)CC1 | i
Cc1ccnc(NC(c2ccsc2)c2ccc3ccc(C)nc3c2O)c1 (stereo not drawn) | i
N#CCC(=O)Nc1ccc(C(=O)NNC(=S)NC2CCCCC2)cc1 | i
c1coc(-c2ccnc3ncnn23)c1 | i
CCN(CC)C(=O)c1ccc(COc2ccccc2Cl)o1 | i
O=C(NC1CCCc2ccccc21)N[C@@H](Cc1ccccc1)C(=O)O (stereo partly drawn) | i
CCOC(=O)c1cn(CC(=O)Nc2cccc(F)c2)nn1 | i
COc1ccc(Nc2oc(/C=C/c3ccc(F)cc3)nc2C#N)cc1 | i
O=C(c1cc2cc([N+](=O)[O-])ccc2oc1=O)N1CCN(C2CCCCC2)CC1 | i
O=C(NNC(=S)NC(=O)c1ccc(F)cc1)c1cccnc1 | i
COc1ccc(Cl)cc1S(=O)(=O)NC(C)C(=O)NCCN1CCOCC1 (stereo not drawn) | i
O=C(COC(=O)c1ccc([N+](=O)[O-])o1)NC1CCS(=O)(=O)C1 (stereo not drawn) | i
CC1CC(C)CN(C(=O)Cc2c(C(=O)O)[nH]c3ccc(Cl)cc23)C1 (stereo not drawn) | i
Cc1occc1C(=O)N/N=C/C(Br)=C\c1ccccc1 | i
COCCNC(=S)N/N=C(\C)c1cc2ccccc2o1 | 13µM*
CCOCCCn1c(SCC(=O)Nc2ccc(OC)cc2)nc2ccccc2c1=O | i
O=C(NC(=S)NNC(=O)[C@H]1C[C@@H]1c1ccccc1)c1cccc(F)c1 | 13µM*
O=C(N/N=C/c1ccc(OC(F)F)cc1)C1=COCCO1 | i
Cn1c(CCC(=O)OCC(=O)NCC(F)(F)F)nc(=O)c2ccccc21 | i
NC(=O)c1ccc2c(c1)OCCO2 | i
O=C(N/N=C\c1cccc([N+](=O)[O-])c1O)C1COc2ccccc2O1 (stereo not drawn) | 10µM*

Screens: PubChem, National Center for Advancing Translational Sciences (NCATS)
